# Source: PubChem BioAssay (EPA / NIEHS)
# Inconclusive results are not listed. Calls of active or inactive are those of the source. The calls were made as follows, unless noted: active = hit-call score of the fitted dose curve at least 0.9, where 1 is the maximum; inactive = score below 0.9.
# Columns and labels:
# [1] = tested on: IYD (gene 389434); assay: CCTE_GLTED_hIYD: CCTE's human Iodotyrosine Deiodinase (xIYD) Inhibition Assay, Great Lakes Toxicology and Ecology Division (GLTED) Lab (AID 2284317; active = hit-call score of the fitted dose curve at least 0.9, where 1 is the maximum;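 also: cell-free human IYD enzyme made in baculovirus insect cells; iodide freed from monoiodotyrosine measured by cerium arsenite color change at 420 nm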)
# Method in brief: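 Human IYD expressed in a baculovirus-insect cell system was incubated 3 h with monoiodotyrosine and test chemical. Released iodide, separated on Dowex columns, was quantified by the Sandell-Kolthoff reaction at 420 nm; plates were normalized to MNT and DMSO/NaOH controls.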
# [2] = CCTE_Deisenroth_5AR_NBTE_acceptor: CCTE's 5alpha-reductase NanoBRET Target Engagement Assay - Autofluorescence Screen, Deisenroth Lab (AID 2284321); details: actives raise or lower the signal;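 also: compound fluorescence in the acceptor channel under 460 nm excitation flags autofluorescence artifacts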
# Method in brief: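 Autofluorescence check: ToxCast chemicals, nominal 100 uM, excitation 460 nm, n=3 runs. Acceptor fluorescence endpoint, bidirectional fit relative to DMSO. Parent assay in HEK293T, 5 h post-dose.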
# [3] = tested on: SRD5A2 (gene 6716); assay: CCTE_Deisenroth_5AR_NBTE_ratio: CCTE's 5alpha-reductase NanoBRET Target Engagement Assay - Ratio, Deisenroth Lab (AID 2284322); details: actives raise or lower the signal
# Method in brief: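 Reverse-transfect HEK293T with pNLF1-C-SRD5A2, express 20 h. Pre-incubate cells with chemical 3 h (8-point series, 10 nM - 29.9 uM, duplicate). Add testosterone tracer, 2 h more. Add substrate/inhibitor, read donor and acceptor emission.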
# [4] = IUF_NPC5_oligodendrocyte_differentiation_120hr: Leibniz Research Institute for Environmental Medicine (IUF) 120-hour Oligodendrocyte Differentiation Assay (NPC5) (AID 2284304; active = hit-call score of the fitted dose curve at least 0.9, where 1 is the maximum;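 also: primary human fetal neural progenitor spheres plated to migrate and differentiate; share of O4-positive cells among Hoechst nuclei found by CNN image analysis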)
# Method in brief: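 hNPC spheres, fetal cortex GW 16-19; PDL/laminin, DMEM:F12 3:1 + 1% N2, 37C/5% CO2; 7 concentrations + solvent control, 5 d exposure, half-change day 3. Readout: %O4+ of Hoechst+ nuclei in migration area, CNN classification; DMSO baseline.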
# [5] = IUF_NPC2-5_cytotoxicity_72hr: Cytotoxicity Assessment at 72 hours in the Leibniz Research Institute for Environmental Medicine (IUF) Neural Progenitor Cell Migration and Differentiation Assay for Cytotoxicity (NPC2-5) (AID 2284306; active = hit-call score of the fitted dose curve at least 0.9, where 1 is the maximum;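 also: LDH release into supernatant measured by resorufin fluorescence marking membrane damage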)
# Method in brief: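 Human fetal primary neural progenitor spheres (0.3 mm) plated on poly-D-lysine/laminin in N2 differentiation medium, exposed from day 0 at 37C. LDH-dependent resazurin-to-resorufin fluorescence in supernatant at 72 h; 7 concentrations, DMSO at most 0.1%.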
# [6] = IUF_NPC2-5_cytotoxicity_120hr: Cytotoxicity Assessment at 120 hours in the Leibniz Research Institute for Environmental Medicine (IUF) Neural Progenitor Cell Migration and Differentiation Assay (NPC2-5) (AID 2284307; active = hit-call score of the fitted dose curve at least 0.9, where 1 is the maximum)
# Method in brief: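 hNPC spheres on PDL/laminin, N2 medium, 37C; 7 concs + solvent control, DMSO ≤0.1%; 5-day exposure, half medium changed day 3. LDH in supernatant at 120 h, resazurin→resorufin fluorescence, gain-of-signal.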
# [7] = IUF_NPC2-5_cell_number_120hr: Cell Number Assessment at 120 hours in the Leibniz Research Institute for Environmental Medicine (IUF) Neural Progenitor Cell Migration and Differentiation Assay (NPC2-5) (AID 2284308);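 also: count of Hoechst-stained nuclei in migration zone around plated human neural progenitor spheres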
# Method in brief: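 Hoechst-stained nuclei within the migration area were counted by automated high content imaging after 120 h. Single hNPC spheres differentiated on poly-D-lysine/laminin in DMEM/F12 (3:1) with 1% N2, compound present throughout, DMSO ≤0.1%.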
# [8] = IUF_NPC2-5_viability_120hr: Viability Assessment at 120 hours in the Leibniz Research Institute for Environmental Medicine (IUF) Neural Progenitor Cell Migration and Differentiation Assay (NPC2-5) (AID 2284312)
# Method in brief: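 Human fetal neural progenitor spheres (0.3 mm) plated on poly-D-lysine/laminin in N2 differentiation medium, exposed 120 h with half-medium refresh at day 3. Viability by alamar blue resazurin fluorescence; 7 concentrations, DMSO max 0.1%.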
# [9] = CCTE_Mundy_HCI_iCellGluta_NOG_NeuriteLength: CCTE's Neurite Outgrowth Assay in iCellGluta cells for Neurite Length, Mundy Lab (AID 2284318; active = hit-call score of the fitted dose curve at least 0.9, where 1 is the maximum)
# Method: CCTE_Mundy_HCI_iCellGluta_NOG is a multiplexed, cell-based-readout assay that uses iCell GlutaNeurons from FUJIFILM Cellular Dynamics, Inc. (FCDI), human glutamatergic enriched neurons derived from induced pluripotent stem (iPS) cells, with measurements taken at 50.33 hours after chemical dosing in a microplate: 96-well plate.CCTE_Mundy_HCI_iCellGluta_NOG_NeuriteLength is one of four components of the CCTE_Mundy_HCI_iCellGluta_NOG assay. It measures neurite outgrowth related to neurite length using High Content Imaging of fluorescently labelled markers.Data from the assay component CCTE_Mundy_HCI_iCellGluta_NOG_NeuriteLength was analyzed at the endpoint CCTE_Mundy_HCI_iCellGluta_NOG_NeuriteLength in the positive analysis fitting direction relative to DMSO as the negative control and baseline of activity. Using a type of morphology reporter, loss-of-signal activity can be used to understand developmental effects.
# Exposure starts 2 hours post-plating by adding 10 ul of the working solution to 90 ul of media in the wells for a 1/10 dilution. Forty-eight hours after chemical treatment cells are fixed by direct addition of 100 ul of warm (37C) Dulbecco's phosphate buffered saline (DPBS) fixative solution containing 8% paraformaldehyde, 8% sucrose, and 0.1% of 3 mg/ml Hoechst 33342 into each well. Primary antibodies are prepared by dilution in Immunocytochemical Staining Buffer (ISB), 10X Dulbecco's PBS, 0.1% Saponin, 5% Bovine Serum Albumin, 0.5% NaN3 (Sodium Azide) and betaIII-tubulin (rabbit anti-betaIII-tubulin, 1:800) followed by Alexa Fluor-488 secondary (1:500) to label neuronal cell bodies and neurites. A Cellomics ArrayScan VTi HCS Reader is used for automated image acquisition and analysis of neurite outgrowth.
# [10] = IUF_NPC4_neurite_area_120hr: Leibniz Research Institute for Environmental Medicine (IUF) 120-hour Neuronal Morphology Assay for Neurite Area (NPC4) (AID 2284305; active = hit-call score of the fitted dose curve at least 0.9, where 1 is the maximum)
# Method in brief: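 Human fetal neural progenitor spheres (0.3 mm) plated on poly-D-lysine/laminin in N2 differentiation medium, exposed 120 h (7 concentrations, DMSO ≤0.1%, half-medium refresh day 3). Fixed, TUBB3 immunostained; mean neurite area per neuron by Omnisphero skeletonization.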
smiles,measurement,setting,value
CC(C)(C)c1ccc(-c2ccc(C(C)(C)C)cc2)cc1,outcome,[1],inactive
CCCc1ccc(OC)cc1,outcome,[2],inactive
same,outcome,[3],inactive
CCCCCCCC/C=C\CCCCCCCC(=O)O,AC50,[1],41 µM (active)
same,outcome,[2],inactive
same,outcome,[3],inactive
CCN(CCC#N)c1ccc(N=Nc2c(Cl)cc([N+](=O)[O-])cc2Cl)cc1,AC50,[1],152 µM (active)
same,outcome,[2],inactive
same,AC50,[3],10 µM (active)
Cc1ccc(C(C)c2ccc(C)c(C)c2)cc1C,outcome,[2],inactive
same,AC50,[3],50 µM (active)
CC1(C)S[C@@H]2[C@H](NC(=O)COc3ccccc3)C(=O)N2[C@H]1C(=O)O,outcome,[4],inactive
same,outcome,[5],inactive
same,outcome,[6],inactive
same,outcome,[7],inactive
same,outcome,[8],inactive
same,outcome,[9],inactive
CC1=NN(c2cc(S(=O)(=O)O)ccc2Cl)C(=O)C1N=Nc1ccccc1 (stereo not given),outcome,[2],inactive
same,AC50,[3],10 µM (active)
Nc1ncn([C@@H]2O[C@H](CO)[C@@H](O)[C@H]2O)c(=O)n1,outcome,[10],inactive
same,outcome,[5],inactive
same,outcome,[6],inactive
same,outcome,[7],inactive
same,outcome,[8],inactive
same,AC50,[9],7.87 µM (active)
CCCCCCCC/C=C\CCCCCCCC(=O)OCCO,AC50,[1],128 µM (active)
CCCCCCCCCCCCCOP(=O)(O)O,AC50,[1],40.2 µM (active)
CN(C)c1ccc(C(=N)c2ccc(N(C)C)cc2)cc1,outcome,[2],inactive
same,AC50,[3],22.6 µM (active)
CC/C=C\C/C=C\C/C=C\CCCCCCCC(=O)O,outcome,[1],inactive
Oc1ccc(Cl)cc1Cc1cc(Cl)ccc1O,AC50,[1],100 µM (active)
same,outcome,[2],inactive
same,AC50,[3],29 µM (active)
O=C(Nc1ccccc1)c1ccccc1O,outcome,[1],inactive
CCCCCCCC[N+](C)(CCCCCCCC)CCCCCCCC,AC50,[1],27.2 µM (active)
same,AC50,[2],8.7 µM (active)
same,AC50,[3],20.1 µM (active)
COC(=O)c1c(C)cc(O)c(C)c1O,outcome,[2],inactive
same,outcome,[3],inactive
C1CN(SSN2CCOCC2)CCO1,outcome,[2],inactive
same,outcome,[3],inactive
O=C(Nc1cccc(C(F)(F)F)c1)c1cc(Br)cc(Br)c1O,AC50,[1],100 µM (active)
N[C@H]1C(O)O[C@H](CO)[C@H](O)[C@@H]1O (stereo not given in full),outcome,[9],inactive
O=S(=O)(O)c1ccccc1C=Cc1ccc(-c2ccc(C=Cc3ccccc3S(=O)(=O)O)cc2)cc1,AC50,[1],100 µM (active)
CCCCC/C=C\C/C=C\CCCCCCCC(=O)OC,outcome,[1],inactive
